# In the library only some 12% were active in any assay of this set; here they are far more common.
# RORgamma inh – inhibitors of mouse ROR gamma transcriptional activity; P51450; AID 2551; 5.4% of 310,000 active; Drosophila S2 Gal4-RORgamma UAS-luciferase reporter, 20 h; Potency, µM (doses to about 53.6 µM), hits mostly inhibitors; note: nearly all actives have a fitted effect of over 60% in size
# Target sequence (P51450 whole entry, looked up, the tested form may be a part): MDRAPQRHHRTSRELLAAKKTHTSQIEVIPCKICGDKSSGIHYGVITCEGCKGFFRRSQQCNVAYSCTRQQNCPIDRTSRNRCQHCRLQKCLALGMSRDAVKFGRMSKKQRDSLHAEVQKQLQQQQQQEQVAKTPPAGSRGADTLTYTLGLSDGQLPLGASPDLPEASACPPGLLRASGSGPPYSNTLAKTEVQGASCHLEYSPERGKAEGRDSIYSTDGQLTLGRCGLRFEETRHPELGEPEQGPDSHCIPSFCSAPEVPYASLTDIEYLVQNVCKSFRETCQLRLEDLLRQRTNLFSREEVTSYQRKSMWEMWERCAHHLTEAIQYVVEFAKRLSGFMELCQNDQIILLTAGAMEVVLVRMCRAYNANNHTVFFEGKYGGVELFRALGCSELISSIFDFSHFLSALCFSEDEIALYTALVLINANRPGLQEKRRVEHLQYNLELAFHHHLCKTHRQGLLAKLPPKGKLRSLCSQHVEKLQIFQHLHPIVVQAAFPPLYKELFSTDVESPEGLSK
#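 ROR gamma transcriptional activity was tracked as Gal4-UAS luciferase output in stably transfected Drosophila Schneider cells, with compound added 1 hr before 700 uM copper sulfate induction and a 20 hr ambient-temperature incubation.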
# Sfp PPTase inh – Sfp phosphopantetheinyl transferase inhibition; Biochemical Sfp PPTase activity, qHTS; Potency, µM, usual class: inhibitors; 3.5% of 310,000 active; AID 1490;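 note: the enzyme is Sfp with the accession as filed and its product quenches rhodamine fluorescence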
#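 Buffer: 50 mM Hepes-Na pH 7.6, 10 mM MgCl2, 0.01% Nonidet P-40, 0.01% BSA. Enzyme 15 nM, pre-exposed to compound 15 min; substrates then added and fluorescence change tracked over 30 min.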
# ALDH1A1 block – inhibitors of human aldehyde dehydrogenase 1A1 | Purified ALDH1A1, NADH fluorescence, propionaldehyde substrate | Potency, µM (series often up to 75.3 µM), most hits filed as inhibitors | 7.3% of 220,000 active; active = well fitted inhibition curve with a large enough effect, not every such curve was filed as active; inconclusive = small, poorly fitted or top-dose-only effect, or another doubt; inactive = no such curve, though single readings can be large or run the other way
# PLK1 PBD block – blocks phosphopeptide binding to human PLK1 polo-box domain; P53350; Potency, µM, hits mostly inhibitors; 2.8% of 360,000 active; Plk1 PBD binding of FITC phosphopeptide, fluorescence polarization; note: series mostly up to about 57 µM; nearly all actives have a fitted effect of over 65% in size
# Gal4-VP16 FLuc – Gal4-VP16 reporter inhibition counter-screen; Drosophila S2 Gal4-VP16 UAS-luciferase, luminescence, 20 h; Potency, µM (highest dose often 53.6 µM), usual class: inhibitors; 3.5% of 310,000 active; AID 2546;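 note: Gal4-VP16 expression switched on by copper sulfate through the metallothionein promoter; nearly all actives have a fitted effect of over 50% in size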
# A number is an active result; n = inactive; u = inconclusive; x = not tested or not shown; [ ] = another dose, or the depositor's remark. Unless noted, calls come from the whole dose curve; as a rule, active = well fitted curve in the direction sought with a large enough effect; inconclusive = small, poorly fitted or top-dose-only effect, or another doubt; inactive = no such curve, though single readings can be large; an effect the other way counts as inactive or inconclusive.
SMILES,RORgamma inh,Sfp PPTase inh,ALDH1A1 block,PLK1 PBD block,Gal4-VP16 FLuc
COc1ccc2c(c1)cc(C(=O)O)n2C,n,n,u,n,n
Cc1cnc(-c2nc3ccccc3n2C(C(=O)NC(C)(C)C)c2ccncc2)cn1 (stereo not drawn),x,x,x,n,x
O=C1OC(Cc2ccccc2)(c2ccccc2)c2ccccc21 (stereo not drawn),x,x,x,n,x
CCc1nc2c(OCCOc3ccc(F)cc3)cccn2c1N(C)C(=O)CC(C)C,x,x,x,n,x
Cn1c2ccccc2c2ncn(Cc3ccco3)c(=O)c21,n,n,u,n,n
CC(C)c1ccc(NC(=O)CCNS(=O)(=O)c2cccc3nonc23)cc1,u,n,25.1µM,n,n
NS(=O)(=O)c1cccc(NC(=O)c2cc(=O)c3ccccc3o2)c1,u,n,x,n,n
Cc1ccc(-c2cc(C(=O)N3CC(C)OC(C)C3)c3ccccc3n2)o1 (stereo not drawn),x,x,x,n,x
COc1ccc(CNC(=O)c2ccc(-c3c(C)noc3C)c3ccoc23)cc1OC,x,x,x,n,x
S=C(NCc1ccccc1)NNc1ccccc1,1.41µM,n,u,u,3.16µM
Cc1c(C(=O)N(Cc2ccccc2)C(C)C)oc2ccc(S(=O)(=O)N3CCOCC3)cc12,n,n,x,29.9µM,n
COc1ccc(C(OCCN2CCC[C@@H](C(=O)O)C2)(c2ccc(OC)cc2)c2ccc(OC)cc2)cc1,n,n,n,x,n
S=c1[nH]nc(-c2cccnc2)n1-c1ccc2c(c1)OCCO2,u,u,n,n,n
C#CCOc1ccc(Cl)cc1/C=C1/C(=O)ON=C1C,n,50µM,x,u,n
O=C(NCc1n[nH]c(=S)n1-c1cccc(Cl)c1)c1cccs1,n,n,n,u,n
CCOc1ccc(C(=O)C(C)OC(=O)CN2C(=O)NC(C)(C)C2=O)cc1 (stereo not drawn),x,x,x,n,x
Cc1ccc(C(=O)N/N=C\c2ccccn2)cn1,n,7.1µM,n,n,n
CC(C)c1ccc(NC(=O)c2csnn2)cc1,n,n,17.8µM,n,u
CN(Cc1ccccc1)C(=O)c1cccc(NC(=O)Cc2ccc(NC(=O)C3CCCN(C(=O)C4CCCCC4)C3)cc2)c1 (stereo not drawn),x,x,x,n,x
O=C(/C=C/c1ccccc1)Oc1cccc2cccnc12,0.71µM,u,x,n,4.5µM
Cc1ccc(S(=O)(=O)Nc2ccc(N3CCOCC3)cc2)cc1[N+](=O)[O-],n,n,u,n,n
CCN(CC)CC(C)CNC(=O)CC(C(=O)N1CCc2ccccc21)n1ccnc1 (stereo not drawn),11.2µM,n,n,n,n
CCc1cccc(NC(=O)C2CCCN2S(=O)(=O)c2ccccc2C(F)(F)F)c1 (stereo not drawn),x,x,x,n,x
CCN(Cc1ccccc1)C(=O)CCS(=O)(=O)c1ccc2c(c1)NC(=O)CO2,n,n,x,21µM,n
CCCc1nnc(NC(=O)c2nc(S(=O)(=O)Cc3cccc(C)c3)ncc2Cl)s1,u,n,x,n,u
SMILES,RORgamma inh,Sfp PPTase inh,ALDH1A1 block,PLK1 PBD block,Gal4-VP16 FLuc
Cc1csc(SCC(=O)NCc2ccccc2Cl)n1,n,n,n,n,n
Cc1nc(SCC(=O)Nc2ccnc3ccccc23)n[nH]1,n,n,18µM,n,n
Cc1ccc(/C=C2\SC(N3CCN(C(c4ccccc4)c4ccccc4)CC3)=NC2=O)o1,n,4µM,n,n,n
CCC(=O)OCCNc1cc(Sc2nc3ccccc3[nH]2)c2nonc2c1[N+](=O)[O-],3.16µM,17.8µM,n,1.19µM,4.47µM
S=C(Nc1cccc(Cl)c1)N(CCCN1CCCC1)Cc1cccn1Cc1ccc(Cl)cc1,18µM,63µM,u,n,u
O=S(=O)(NCCSCc1ccc(Cl)cc1Cl)c1ccc2c(c1)OCCO2,n,n,u,u,n
CC1(C)OC2C[C@](O)(C(N)=O)C[C@H](O)[C@H]2O1 (stereo partly drawn),n,n,n,x,n
Cc1cc(Cl)ccc1OCc1n[nH]c(=S)n1C1CCCCC1,0.794µM,n,u,u,2.51µM
O=C(CSc1nnc(-c2cccnc2)n1-c1ccccc1)Nc1ccccn1,n,n,n,3.4µM,n
CCC1=C2CC[C@H]3C(=O)N(CC(=O)OC)C(=O)[C@H]3[C@H]2[C@@]2(Cc3ccccc3)C(=NCCc3c[nH]c4ccccc34)OC(=O)N2C1=O,n,n,n,x,n
CN(C)c1oc(-c2ccco2)nc1S(=O)(=O)c1ccc(Br)cc1,x,x,x,n,x
O=S(=O)(c1ccc(Cl)cc1)N1CCN(CCc2ccncc2)CC1,n,n,x,n,n
N#C/C(=C\Nc1ccc2cn[nH]c2c1)c1nc(-c2ccc(Cl)cc2)cs1,u,56µM,u,n,u
c1cncc(-c2nc(NCc3ccco3)c3ccccc3n2)c1,u,79µM,u,n,u
O=C(CSc1nc2ccccc2[nH]1)NCc1ccco1,n,n,n,n,n
COc1cc(OC)cc(C(=O)NCCC(c2ccccc2)c2ccccc2)c1,n,n,x,n,n
O=C(Nc1ccc(Cl)cc1)c1cccs1,n,n,n,n,u
COc1ccc(-c2nnc3n2N=C(c2c(OC)cccc2OC)CS3)c(OC)c1,n,n,x,x,n
COC(=O)C1=C(C(=O)OC)[C@@H]2N(C)c3ccccc3[C@@]23C[C@@H](CO)N(C(=O)c2ccco2)C3=N1,x,n,n[13.5 µM],x,x
O=C(Nc1ccc(F)cc1)C(c1ccccc1)N1CCN(S(=O)(=O)c2ccccc2)CC1 (stereo not drawn),n,n,10µM,n,n
Cc1ccc(S(=O)(=O)N2CCOCC2)cc1C(=O)Nc1nc(-c2ccccn2)cs1,x,x,x,17µM,x
O=C1CCCC(=O)C1CS(=O)(=O)c1ccccc1,n,20µM,12.6µM,n,n
COc1ccc([C@]23Cc4ccccc4C(O2)c2c(cc(-c4ccccc4)oc2=O)O3)cc1,n[10 µM],n,x,x,n[10 µM]
Cc1cc(NC(=O)C2CCCC2)n(-c2nc3ccccc3[nH]2)n1,0.631µM,n,u,n,1.41µM
C/C=C\C=C/C(=O)Nc1cccc(C2=NOC3(C2)C[C@@H](C(N)=O)N(C(=O)C2(C)CC2)C3)c1 (stereo partly drawn),n,20µM,x,n,n
O=C(NCc1ccccc1)C(c1ccccn1)N(C(=O)c1csnn1)c1ccccc1F (stereo not drawn),n,n,x,n,n

# From PubChem BioAssay
